The source of these data is PubChem BioAssay (EPA / NIEHS).

Calls of active or inactive are those of the source. How the source made its calls: active means hit-call score of the fitted dose curve at least 0.9, where 1 is the maximum; inactive means score below 0.9.

The AC50 is the concentration at which the activity in the assay is half-maximal.

The target in the assay is Cellular tumor antigen p53 (Homo sapiens) (UniProt P04637). As to the kind of experiment: ATG_p53_CIS: Attagene CIS-FACTORIAL HepG2 Assay for human p53 Transcription Factor (AID 2282994). The settings on record: HepG2 p53 cis-element reporter, Attagene mRNA; actives raise or lower the signal. How it is done: ATG_CIS is a cell-based, multiplexed-readout assay that uses HepG2, a human liver cell line, with measurements taken at 24 hours after chemical dosing in a 24-well plate.ATG_p53_CIS is one of 52 assay component(s) measured or calculated from the ATG_CIS assay. It is designed to make measurements of mRNA induction, a form of inducible reporter, as detected with fluorescence intensity signals by Reverse transcription polymerase chain reaction (RT-PCR) and Capillary electrophoresis technology.Data from the assay component ATG_p53_CIS was analyzed into 1 assay endpoint. This assay endpoint, ATG_p53_CIS, was analyzed with bidirectional fitting relative to DMSO as the negative control and baseline of activity. Using a type of inducible reporter, measures of mRNA for gain or loss-of-signal activity can be used to understand the reporter gene at the transcription factor-level as they relate to the gene TP53. Furthermore, this assay endpoint can be referred to as a primary readout, because this assay has produced multiple assay endpoints where this one serves a reporter gene function. To generalize the intended target to other relatable targets, this assay endpoint is annotated to the dna binding intended target family, where the subfamily is tumor suppressor.
Sequence of Cellular tumor antigen p53 (Homo sapiens) (P04637 whole entry, looked up): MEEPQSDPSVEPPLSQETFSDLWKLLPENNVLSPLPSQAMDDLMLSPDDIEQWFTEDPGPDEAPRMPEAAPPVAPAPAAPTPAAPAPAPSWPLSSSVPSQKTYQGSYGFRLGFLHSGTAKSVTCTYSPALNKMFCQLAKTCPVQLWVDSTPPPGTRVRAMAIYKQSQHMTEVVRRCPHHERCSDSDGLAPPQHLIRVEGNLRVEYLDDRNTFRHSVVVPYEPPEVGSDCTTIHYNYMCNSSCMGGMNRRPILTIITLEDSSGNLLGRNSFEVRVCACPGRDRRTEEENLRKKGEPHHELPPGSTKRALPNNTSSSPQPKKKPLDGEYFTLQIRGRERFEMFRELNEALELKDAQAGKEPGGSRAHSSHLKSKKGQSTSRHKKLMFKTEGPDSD
Human liver HepG2 cells are transiently transfected with multiple reporter transcription units (MRTUs) in 6-well plates using FuGene 6 reagent (Roche; 3 ml FuGene/1 mg DNA). The MRTU constructs are regulated by a cis-regulating element (promoter). […] A major difference between the CIS and TRANS system is that in CIS activities of endogenous TFs are measured, whereas the TRANS assay evaluates changes in activities of exogenous, chimeric NR-Gal4 proteins. […] At the end of 24 hour incubation, total RNA was isolated using TriZol reagent (Invitrogen). The isolated RNA is then reverse-transcribed using oligo(dT) primer and Mo-MLV reverse transcriptase (Invitrogen) with DNAse I (Ambion) treatment for 30 min. The one-tenth of the produced cDNA was amplified by PCR using Taq DNA polymerase (Invitrogen) and two reporter sequence-specific primers. The PCR products were fluorescently labeled by primer extension with 6-arboxyfluorescein (6-FAM) 5'-labeled reporter sequence-specific primer (2 min at 95 C, 20 s at 68 C and 10 min at 72 C) and these products were digested with 5U of HpaI (New England Biolabs) for 2h at 37 C. The fragments were purified using Qiaquick PCR columns (Qiagen), analyzed on an ABI 3130xL genetic analyzer (Applied Biosystems) with peak positions identified by using a set of X-rhodamine (ROX)-labeled MapMarker1000 molecular weight standards (BioVentures). The raw capillary electrophoresis data was processed using Attagraph software (Attagene).
Turning to `Oc1ccc2c(c1)-c1ccccc1C2`, the outcome was inactive. Still for that read-out and setting: the result for `CC(C)=CCC/C(C)=C\CO` reads “inactive”; that for `CCOCCO`, “inactive”.

Regarding `C[C@](N)(Cc1ccc(O)c(O)c1)C(=O)O`, the molecule was classed as inactive.

For `COC(=O)CC(=O)OC`, the molecule was classed as inactive. For the molecule `Nc1cccc(N)c1`, the molecule was called inactive.

For the molecule `Nc1ccc(Nc2ccccc2)cc1`, the molecule was called inactive. `CC(C)=CCC/C(C)=C/CO`: the molecule was classed as inactive. The same measure, in the same setting: the result for `O=C(O)CC(O)C(=O)O` (stereo not given) reads “inactive”. Take `CC[C@H](C)C(=O)O[C@H]1C[C@@H](C)C=C2C=C[C@H](C)[C@H](CC[C@@H]3C[C@@H](O)CC(=O)O3)[C@H]21`: the result was inactive. For the molecule `COc1ccc(-n2nc(C(F)F)cc2-c2ccc(S(C)=O)cc2)cc1` (stereo not given), the result was inactive.

Regarding `CCC(C)(C)C(=O)O[C@H]1C[C@@H](C)C=C2C=C[C@H](C)[C@H](CC[C@@H]3C[C@@H](O)CC(=O)O3)[C@H]21`, the call was inactive. For the molecule `COc1ccc(/C=C/S(=O)(=O)NC(=O)c2ccc(C)cc2Cl)cc1`, the outcome was inactive.

For `COCCOc1cc2cc(C(=O)NC3CCN(C(C)C)CC3)n(CC(=O)Nc3ccc(Cl)cn3)c2cn1`, the molecule was called inactive. Still for that read-out and setting: next, `CCNc1ccccc1`: “inactive”; `CC1(C)C(=O)N(Br)C(=O)N1Br`: “inactive”.

As to `CC(=O)OC[C@H]1O[C@@](COC(C)=O)(O[C@H]2O[C@H](COC(C)=O)[C@@H](OC(C)=O)[C@H](OC(C)=O)[C@H]2OC(C)=O)[C@@H](OC(C)=O)[C@@H]1OC(C)=O`, the molecule was called inactive.

Take `COC(=O)c1c(Cl)c(Cl)c(C(=O)OC)c(Cl)c1Cl`: the outcome was inactive.

With `O=C1CCC(N2C(=O)c3ccccc3C2=O)C(=O)N1` (stereo not given), the call was inactive. In the case of `Cn1c(=O)cc(Oc2ccc(F)cc2F)c2cnc(NCC(C)(C)O)nc21`, the concentration at half-maximal activity (AC50) is 41.7 µM (active).

As for `CCOC(=O)c1ccc(C2CCC(NC[C@H](O)COc3ccc(O)c(NS(C)(=O)=O)c3)CC2)cc1` (stereo not given in full), the AC50 was 50 µM (active). Take `COCCOCCOCCOC`: the result was inactive. The same measure, in the same setting: the result for `Cc1ccc(N)cc1O` reads “inactive”; that for `CC(=O)OCCC(C)C`, “inactive”. On to `Fc1ccccc1[C@@H](F)COC1CCC(Nc2ncnc3[nH]ncc23)CC1` (stereo not given in full), for which the molecule was called inactive. Same read-out and setting: the result for `CC(C)CCO` reads “inactive”.

As for `C=CCCCCCCCCC(=O)O`, the call was inactive. For `O=c1n(CC2CO2)c(=O)n(CC2CO2)c(=O)n1CC1CO1` (stereo not given), the AC50 was 24.7 µM (active). Take `CCCCC(CC)COC(=O)c1ccc(C(=O)OCC(CC)CCCC)cc1` (stereo not given): the outcome was inactive. In the case of `CCOCCOCCOCCO`, the outcome was inactive. As to `O=C(O)c1cccc(N(Cc2cccnc2)c2ccc(OC(F)F)c(OC(F)F)c2)c1`, the AC50 was 35.7 µM (active). In the case of `CCCC(=O)OCC`, the result was inactive. For `CCCN(C1CCN(C(=O)C2CCNCC2)CC1)[C@@H]1CCc2ccc(OC)cc2C1`, the AC50 was 155 µM (active). Regarding `CC(=O)c1ccc2c(c1)[C@H](NC(=O)c1ccc(F)cc1)[C@@H](O)C(C)(C)O2`, the outcome was inactive. The same measure, in the same setting: next, `COc1cccc(-c2ccc(/C=C\CN3CCCCCC3)cc2Cl)c1`: “inactive”; `NC(=O)NO`: “inactive”. Consider `CCn1nc(Cc2ccccc2)cc1C1CCN(C[C@H]2C[C@H](N(C)[C@@H](C(=O)O)C(C)C)C[C@@H]2c2cccc(F)c2)CC1`, for which the AC50 was 100 µM (active).

As to `O=C(O)CCN(C1(C(=O)NO)CCCC1)S(=O)(=O)c1ccc(Oc2ccc(F)cc2)cc1`, the molecule was called inactive. Still for that read-out and setting: the result for `CC/C(=C\C(=N/O)C(N)=O)C(C)[N+](=O)[O-]` (stereo not given) reads “inactive”; that for `CNCc1ccc(NC(=O)c2c[nH]c3c2C(=O)CCC3)cc1`, “inactive”.
